Reference: PubChem BioAssay AID504334 (NMMLSC, 2011)
Activity calls are given as the source filed them.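 Rule for the calls: active = response relative to DMSO over 150%; inconclusive = yeast strain with under 70 recorded events; inactive = the rest.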

Experiment: AGP1-GFP expression modulators, hit retest, confirmation, cell-based, flow cytometry, S. cerevisiae, cherry pick set 3 (AID 504334);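 note: median GFP fluorescence per well by flow cytometry over the all cells gate; ratio of sample to mean DMSO control signal so DMSO = 100% not 0%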
Conditions: S. cerevisiae AGP1-GFP strain, 3 h, at 10 µM, active compounds read high

Percent response vs DMSO, inactive:
COc1ccc(OC)c(Nc2nc(NCCC(C)C)nc(N)c2[N+](=O)[O-])c1 98.4%
O=C(Nc1ccccc1Cl)ON=C1c2ccccc2-c2ccccc21 99.1%
Cc1nc(Nc2ccc(Cl)cc2)c(C#N)c(=O)[nH]1 101%
CNc1nc(N)c([N+](=O)[O-])c(Nc2cccc(Cl)c2)n1 104%
Cn1c(NCCO)nc2c(c1=O)C1(CCCCC1)Cc1ccccc1-2 104%
O=C(O)c1ccc2cccc(O)c2n1 103%
Cn1c(NCCCO)nc2c(c1=O)C1(CCCCC1)Cc1ccccc1-2 104%
O=C(N/N=C/c1ccccc1)c1cccc2ccccc12 101%
CC(=O)Nc1ccc(-c2nc3cc(Cl)ccc3o2)cc1 96.1%
CCCC(=O)Nn1cnc2c(c1=O)C1(CCCCC1)Cc1ccccc1-2 102%
Nc1cccc2c1C(=O)c1ccc(Cl)cc1C2=O 102%
COc1cccc(N/C(C)=C/C(=O)c2ccc(Br)cc2)c1 101%
C/C(=C\C(=O)c1ccccc1)Nc1cccc(O)c1 97.1%
CN(C)CCCNc1cc(O)c2ncccc2c1 105%
NC(=O)COc1cccc2cccnc12 98.1%
Cc1ccc(C)c(Nc2ncnc(N)c2[N+](=O)[O-])c1 102%
Cc1cn2c(N)c(C=C3C=C(Cl)C(=O)C(Cl)=C3)c(=O)nc2s1 101%
COc1ccc(N/C=C/C(=O)c2ccc(Cl)cc2)cc1 98.1%
C/C(=N\NC(=O)c1cccc2ccccc12)c1cccnc1 99.4%
COC(=O)COc1c(Cl)cc(Cl)c2ccc(C)nc12 105%
Cn1c(=O)c2c(n3cnnc13)-c1ccccc1CC21CCCC1 104%
CCCOCc1ccc(O)c2ncccc12 99.8%
CC(=O)Nn1cnc2c(c1=O)C1(CCCCC1)Cc1ccccc1-2 104%
O=C(Nc1ccccc1)O/N=C1\CCCCC1c1ccc([N+](=O)[O-])cc1[N+](=O)[O-] (centres undefined) 102%
OCc1ccc(O)c2ncccc12 98.8%
CC(=O)C(Cl)C(=O)Nc1ccccc1 (centres undefined) 105%
O=C(Nc1ccccc1)O/N=C1/CCCc2occc21 94.4%
O=c1cc(C(F)(F)F)[nH]c2c(OC(F)(F)F)cccc12 99.4%
Cc1ccc(NC(=O)O/N=C2\CCCCC2c2ccc([N+](=O)[O-])cc2[N+](=O)[O-])cc1 (centres undefined) 100%
Oc1ccc(F)c2cccnc12 102%
CNc1nc(N)c([N+](=O)[O-])c(Nc2ccccc2OC)n1 89.8%
Cc1ccc(C(=O)Nc2nc(-c3ccccn3)cs2)o1 102%
Cc1nc2c(O)cccc2cc1CO 99.1%
CC(=O)C(CC(=O)N1CCCC1)C(=O)Nc1ccc(Cl)cc1 (centres undefined) 100%
Cc1cccc(N/C=C/C(=O)c2ccc(Cl)cc2)c1 95.4%
Cc1ccc(-c2cc(C(F)F)nc(S(C)(=O)=O)n2)cc1 110%
COc1cccc(N/C=C/C(=O)c2ccc(C)cc2)c1 99.8%
CC1=NNC(=O)/C1=C\c1cn(-c2ccccc2)nc1-c1ccc(F)cc1 108%
Nc1ccc(O)c2c1C(=O)c1ccccc1C2=O 103%
